# Assay results reported in the supplement of paper PMC8728848.
# This is one part of a sample in which the strongest signals are shown more often than they occur.
# B1: Lb MiSSP8 (Laccaria bicolor) (protein)
# chain: MYFHTLFACATLMLITTAHASPTVINSLDSRKADLNGDVEARHAADWRRDSDWRRDSDWRRDSDWRRDSD
# Key:
# Assay in all cases: glycan array binding signal (z-score within array); higher = stronger binding
# Settings in all cases: glycan notation: IUPAC condensed, linker removed
# [1] = target: Fuc(a1-2)Gal(b1-3)GlcNAc(b1-2)Man(a1-3)[Fuc(a1-2)Gal(b1-3)GlcNAc(b1-2)Man(a1-6)]Man(b1-4)GlcNAc(b1-4)[Fuc(a1-6)]GlcNAc
# In short: (§1)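 The Consortium for Functional Glycomics database supplied 3228 glycan arrays, of which those lacking an available protein sequence were dropped. The binding signal, a within-array Z-score, was averaged across arrays of the same protein sequence and across linkers. Negative scores can be read as non-binding.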
# [2] = target: Fuc(a1-2)Gal(b1-4)[Fuc(a1-3)]GlcNAc(b1-2)[Fuc(a1-2)Gal(b1-4)[Fuc(a1-3)]GlcNAc(b1-4)]Man(a1-3)[Fuc(a1-2)Gal(b1-4)[Fuc(a1-3)]GlcNAc(b1-2)Man(a1-6)]Man(b1-4)GlcNAc(b1-4)GlcNAc
# In short: as §1
# [3] = target: Fuc(a1-2)[Gal(a1-3)]Gal(b1-3)GalNAc
# In short: as §1
# [4] = target: Fuc(a1-2)[Gal(a1-3)]Gal(b1-4)GlcNAc(b1-6)GalNAc
# In short: as §1
# [5] = target: Fuc(a1-2)[GalNAc(a1-3)]Gal(b1-4)GlcNAc
# In short: as §1
# [6] = target: Fuc(a1-3)[GalNAc(b1-4)]GlcNAc
# In short: as §1
# [7] = target: Gal(a1-3)Gal(b1-3)GlcNAc(b1-6)GalNAc
# In short: as §1
# [8] = target: Gal(a1-3)Gal(b1-3)[Fuc(a1-4)]GlcNAc(b1-2)Man(a1-3)[Gal(a1-3)Gal(b1-3)[Fuc(a1-4)]GlcNAc(b1-2)Man(a1-6)]Man(b1-4)GlcNAc(b1-4)GlcNAc
# In short: as §1
# [9] = target: Gal(a1-3)Gal(b1-4)GlcNAc(b1-6)GalNAc
# In short: as §1
# [10] = target: Gal(a1-3)Gal(b1-4)[Fuc(a1-3)]GlcNAc
# In short: as §1
# [11] = target: Gal(a1-4)Gal(b1-4)GlcNAc(b1-2)Man(a1-3)[Gal(a1-4)Gal(b1-4)GlcNAc(b1-2)Man(a1-6)]Man(b1-4)GlcNAc(b1-4)GlcNAc
# In short: as §1
# [12] = target: Gal(b1-3)GalNAc(a1-3)[Fuc(a1-2)]Gal(b1-4)GlcNAc
# In short: as §1
# [13] = target: Gal(b1-3)GlcNAc(a1-6)Gal(b1-4)GlcNAc
# In short: as §1
# Gal(b1-4)Gal = target: Gal(b1-4)Gal
# In short: as §1
# Gal(b1-4)Glc = target: Gal(b1-4)Glc
# In short: as §1
# [14] = target: Gal(b1-4)GlcNAc(b1-2)[Gal(b1-4)GlcNAc(b1-4)]Man(a1-3)[GlcNAc(b1-4)][Gal(b1-4)GlcNAc(b1-2)Man(a1-6)]Man(b1-4)GlcNAc(b1-4)GlcNAc
# In short: as §1
# [15] = target: Gal(b1-4)GlcNAc(b1-3)Gal(b1-4)GlcNAc(b1-2)[Gal(b1-4)GlcNAc(b1-3)Gal(b1-4)GlcNAc(b1-6)]Man(a1-6)[Gal(b1-4)GlcNAc(b1-3)Gal(b1-4)GlcNAc(b1-2)Man(a1-3)]Man(b1-4)GlcNAc(b1-4)GlcNAc
# In short: as §1
# [16] = target: Gal(b1-4)GlcNAc(b1-6)GalNAc
# In short: as §1
# Gal3S4S(b1-4)GlcNAc = target: Gal3S4S(b1-4)GlcNAc
# In short: as §1
# Gal6S(b1-4)GlcNAc6S = target: Gal6S(b1-4)GlcNAc6S
# In short: as §1
# [17] = target: GalNAc(b1-3)Gal(a1-4)Gal(b1-4)GlcNAc(b1-3)Gal(b1-4)Glc
# In short: as §1
# [18] = target: GalNAc(b1-4)GlcNAc(b1-2)Man
# In short: as §1
# GlcA(b1-3)GlcNAc = target: GlcA(b1-3)GlcNAc
# In short: as §1
# [19] = target: GlcNAc(b1-2)[GlcNAc(b1-4)]Man(a1-3)[GlcNAc(b1-4)][GlcNAc(b1-2)Man(a1-6)]Man(b1-4)GlcNAc(b1-4)GlcNAc
# In short: as §1
# [20] = target: GlcNAc(b1-3)Gal(b1-4)GlcNAc(b1-2)Man(a1-3)[GlcNAc(b1-3)Gal(b1-4)GlcNAc(b1-2)Man(a1-6)]Man(b1-4)GlcNAc(b1-4)[Fuc(a1-6)]GlcNAc
# In short: as §1
# [21] = target: GlcNAc(b1-3)Gal(b1-4)GlcNAc(b1-2)[GlcNAc(b1-3)Gal(b1-4)GlcNAc(b1-6)]Man(a1-6)[GlcNAc(b1-3)Gal(b1-4)GlcNAc(b1-2)Man(a1-3)]Man(b1-4)GlcNAc(b1-4)GlcNAc
# In short: as §1
# [22] = target: GlcNAc(b1-3)Gal(b1-4)GlcNAc(b1-3)Gal(b1-4)GlcNAc(b1-2)Man(a1-3)[GlcNAc(b1-3)Gal(b1-4)GlcNAc(b1-3)Gal(b1-4)GlcNAc(b1-2)Man(a1-6)]Man(b1-4)GlcNAc(b1-4)GlcNAc
# In short: as §1
# [23] = target: GlcNAc(b1-3)Gal(b1-4)GlcNAc(b1-3)Gal(b1-4)GlcNAc(b1-2)Man(a1-3)[GlcNAc(b1-3)Gal(b1-4)GlcNAc(b1-3)Gal(b1-4)GlcNAc(b1-2)Man(a1-6)]Man(b1-4)GlcNAc(b1-4)[Fuc(a1-6)]GlcNAc
# In short: as §1
# [24] = target: GlcNAc(b1-3)Gal(b1-4)GlcNAc(b1-3)Gal(b1-4)GlcNAc(b1-3)Gal(b1-4)GlcNAc(b1-2)Man(a1-3)[GlcNAc(b1-3)Gal(b1-4)GlcNAc(b1-3)Gal(b1-4)GlcNAc(b1-3)Gal(b1-4)GlcNAc(b1-2)Man(a1-6)]Man(b1-4)GlcNAc(b1-4)[Fuc(a1-6)]GlcNAc
# In short: as §1
# [25] = target: GlcNAc(b1-4)GlcNAc(b1-4)GlcNAc
# In short: as §1
# [26] = target: Man(a1-2)Man(a1-6)[Man(a1-3)]Man(a1-6)[Man(a1-2)Man(a1-2)Man(a1-3)]Man
# In short: as §1
# [27] = target: Man(a1-3)[Man(a1-6)]Man(a1-6)[Man(a1-3)]Man
# In short: as §1
# [28] = target: Neu5Ac(a2-3)Gal(b1-3)GlcNAc(b1-3)Gal(b1-4)GlcNAc
# In short: as §1
# [29] = target: Neu5Ac(a2-3)Gal(b1-3)GlcNAc6S
# In short: as §1
# [30] = target: Neu5Ac(a2-3)Gal(b1-4)GlcNAc(b1-2)Man(a1-3)[Neu5Ac(a2-3)Gal(b1-4)GlcNAc(b1-2)Man(a1-6)]Man(b1-4)GlcNAc(b1-4)GlcNAc
# In short: as §1
# [31] = target: Neu5Ac(a2-3)Gal(b1-4)GlcNAc(b1-3)Gal(b1-4)GlcNAc(b1-3)GalNAc
# In short: as §1
# [32] = target: Neu5Ac(a2-3)Gal(b1-4)GlcNAc(b1-3)GalNAc
# In short: as §1
# [33] = target: Neu5Ac(a2-3)Gal(b1-4)GlcNAc(b1-6)[Gal(b1-3)]GalNAc
# In short: as §1
# [34] = target: Neu5Ac(a2-6)Gal(b1-4)GlcNAc(b1-2)Man(a1-6)[Gal(b1-4)GlcNAc(b1-2)Man(a1-3)]Man(b1-4)GlcNAc(b1-4)GlcNAc
# In short: as §1
# [35] = target: Neu5Ac(a2-6)Gal(b1-4)GlcNAc(b1-2)Man(a1-6)[GlcNAc(b1-2)Man(a1-3)]Man(b1-4)GlcNAc(b1-4)GlcNAc
# In short: as §1
# [36] = target: Neu5Ac(a2-8)Neu5Ac(a2-3)Gal(b1-3)GalNAc(b1-4)[Neu5Ac(a2-3)]Gal(b1-4)Glc
# In short: as §1
# [37] = target: Neu5Ac(a2-8)Neu5Ac(a2-3)Gal(b1-4)Glc
# In short: as §1
# [38] = target: Neu5Ac(a2-8)Neu5Ac(a2-8)Neu5Ac(a2-3)[Gal(b1-3)GalNAc(b1-4)]Gal(b1-4)Glc
# In short: as §1
# [39] = target: Neu5Ac(a2-8)Neu5Ac(a2-8)Neu5Ac(a2-3)[GalNAc(b1-4)]Gal(b1-4)Glc
# In short: as §1
# [40] = target: Neu5Gc(a2-3)Gal(b1-3)GlcNAc
# In short: as §1
# [41] = target: Neu5Gc(a2-8)Neu5Ac(a2-3)Gal(b1-4)GlcNAc
# In short: as §1
binder,measurement,setting,value
B1,glycan array binding signal (z-score),[1],1.26
same,glycan array binding signal (z-score),[2],1.27
same,glycan array binding signal (z-score),[3],0.371
same,glycan array binding signal (z-score),[4],-0.53
same,glycan array binding signal (z-score),[5],-0.502
same,glycan array binding signal (z-score),[6],1.06
same,glycan array binding signal (z-score),[7],-0.806
same,glycan array binding signal (z-score),[8],1.55
same,glycan array binding signal (z-score),[9],-0.599
same,glycan array binding signal (z-score),[10],-0.488
same,glycan array binding signal (z-score),[11],10.8
same,glycan array binding signal (z-score),[12],-0.267
same,glycan array binding signal (z-score),[13],-0.136
same,glycan array binding signal (z-score),Gal(b1-4)Gal,-3.19
same,glycan array binding signal (z-score),Gal(b1-4)Glc,0.702
same,glycan array binding signal (z-score),[14],-0.274
same,glycan array binding signal (z-score),[15],2.86
same,glycan array binding signal (z-score),[16],-0.433
same,glycan array binding signal (z-score),Gal3S4S(b1-4)GlcNAc,-0.771
same,glycan array binding signal (z-score),Gal6S(b1-4)GlcNAc6S,-0.571
same,glycan array binding signal (z-score),[17],4.15
same,glycan array binding signal (z-score),[18],-0.744
same,glycan array binding signal (z-score),GlcA(b1-3)GlcNAc,3.78
same,glycan array binding signal (z-score),[19],-0.64
same,glycan array binding signal (z-score),[20],2.31
same,glycan array binding signal (z-score),[21],0.54
same,glycan array binding signal (z-score),[22],2.57
same,glycan array binding signal (z-score),[23],2.43
same,glycan array binding signal (z-score),[24],2.57
same,glycan array binding signal (z-score),[25],0.319
same,glycan array binding signal (z-score),[26],-0.578
same,glycan array binding signal (z-score),[27],2.36
same,glycan array binding signal (z-score),[28],-0.868
same,glycan array binding signal (z-score),[29],-0.226
same,glycan array binding signal (z-score),[30],-0.578
same,glycan array binding signal (z-score),[31],-0.343
same,glycan array binding signal (z-score),[32],-0.122
same,glycan array binding signal (z-score),[33],3.01
same,glycan array binding signal (z-score),[34],-0.606
same,glycan array binding signal (z-score),[35],-0.668
same,glycan array binding signal (z-score),[36],-0.336
same,glycan array binding signal (z-score),[37],-0.744
same,glycan array binding signal (z-score),[38],1.08
same,glycan array binding signal (z-score),[39],-0.82
same,glycan array binding signal (z-score),[40],-0.571
same,glycan array binding signal (z-score),[41],-0.958
